Each structure is given as a SMILES string. Values joined by “and” are separate entries in the source; they are usually repeats but may differ in a detail not shown here. Equal values may be shown once. Results filed as inconclusive are left out. Some structures have more than one record in an assay (separate samples or runs), and their calls can disagree. Active and inactive are the calls of the source. The call rests on the fitted dose curve; in most records, active means well fitted curve in the direction sought with a large enough effect; inconclusive means small, poorly fitted or top-dose-only effect, or another doubt; inactive means no such curve, though single readings can be large or run the other way.

These results are taken from PubChem BioAssay (NCATS).

The target in the first experiment is T1, Hexokinase-4 (Homo sapiens) + Glucokinase regulatory protein (Homo sapiens) (UniProt P35557+Q14397). Briefly: qHTS assay for inhibitors of recombinant human GCK-GKRP interaction: ADP-Glo assay (AID 743206).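 Further: plate controls were DMSO plus enzyme for no effect and no enzyme for full effect.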 The following applies: ADP-Glo luminescence, 60 min, 0% = vehicle-only wells with enzyme present; series mostly up to 76.9 µM; activity, positive = activation: at the top concentration. In short, it runs like this: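 GST-GCK and FLAG-GKRP (15 nM each in the dispensed mix, with 2 uM S6P) react with 0.4 mM ATP and 5 mM glucose (final) in Hepes pH 7.6 for 60 min at room temperature. ADP is measured by ADP-Glo luminescence.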
T1 sequence (P35557 whole entry, looked up): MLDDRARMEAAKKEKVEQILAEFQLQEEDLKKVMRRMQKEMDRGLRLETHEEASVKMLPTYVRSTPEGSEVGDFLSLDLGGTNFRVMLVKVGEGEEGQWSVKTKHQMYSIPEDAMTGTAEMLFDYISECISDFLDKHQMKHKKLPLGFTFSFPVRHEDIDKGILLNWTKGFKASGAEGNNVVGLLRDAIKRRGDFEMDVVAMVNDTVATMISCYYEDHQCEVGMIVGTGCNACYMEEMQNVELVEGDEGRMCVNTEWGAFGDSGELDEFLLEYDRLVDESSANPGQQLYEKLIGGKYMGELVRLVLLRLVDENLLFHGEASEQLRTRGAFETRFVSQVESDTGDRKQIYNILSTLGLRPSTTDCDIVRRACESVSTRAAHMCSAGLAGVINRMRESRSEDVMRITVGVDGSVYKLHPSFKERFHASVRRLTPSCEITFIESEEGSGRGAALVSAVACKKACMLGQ
T1 sequence (Q14397 whole entry, looked up): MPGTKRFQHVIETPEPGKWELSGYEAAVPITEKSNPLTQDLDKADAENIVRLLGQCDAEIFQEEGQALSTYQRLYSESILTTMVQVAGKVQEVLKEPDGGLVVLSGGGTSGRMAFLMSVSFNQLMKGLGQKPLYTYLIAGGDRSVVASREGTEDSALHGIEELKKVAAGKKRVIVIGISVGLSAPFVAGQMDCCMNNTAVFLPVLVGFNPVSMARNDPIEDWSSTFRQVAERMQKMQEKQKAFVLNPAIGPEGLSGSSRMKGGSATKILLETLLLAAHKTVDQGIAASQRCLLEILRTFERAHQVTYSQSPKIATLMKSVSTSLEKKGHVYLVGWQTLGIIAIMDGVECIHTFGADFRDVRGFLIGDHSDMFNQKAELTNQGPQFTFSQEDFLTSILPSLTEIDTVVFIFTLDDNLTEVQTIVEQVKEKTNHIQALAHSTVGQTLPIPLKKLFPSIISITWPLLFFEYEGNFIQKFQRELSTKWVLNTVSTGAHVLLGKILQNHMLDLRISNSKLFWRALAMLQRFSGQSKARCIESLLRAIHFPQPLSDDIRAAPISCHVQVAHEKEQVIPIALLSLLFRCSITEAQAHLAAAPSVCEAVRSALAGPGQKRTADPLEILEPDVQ
Consider `CNCCC(Oc1ccc(C(F)(F)F)cc1)c1ccccc1` (stereo not drawn), for which the “activity, positive = activation” value is -2% (inactive). Take `CN(C)CC[C@@H](c1ccc(Cl)cc1)c1ccccn1`: the “activity, positive = activation” value is 4.83% (inactive). Still for that read-out and setting: as for `O=C1N=C(O)CN1/N=C/c1ccc(-c2ccc([N+](=O)[O-])cc2)o1`, the figure is 4.1% (inactive); as for `COCCOC(=O)C1=C(C)NC(C)=C(C(=O)OC/C=C/c2ccccc2)C1c1cccc([N+](=O)[O-])c1` (stereo not drawn), 2.04% (inactive); as for `Nc1ncnc2c1ncn2[C@@H]1O[C@H](CO)[C@@H](O)[C@H]1O`, 3.13% (inactive). Regarding `CCN(CC)CCOC(=O)C1(C2CCCCC2)CCCCC1`, the “activity, positive = activation” value is 4.86% (inactive).

`NC1CCN(c2cccc(Cl)n2)CC1`: the “activity, positive = activation” value was -1.04% (inactive). Still for that read-out and setting: then `C#CCN(C)Cc1ccccc1`, with -0.0478% (inactive).

`CSc1ccc2c(c1)N(CCC1CCCCN1C)c1ccccc1S2` (stereo not drawn): the “activity, positive = activation” value was -1.24% (inactive). The same measure, in the same setting: then `CCN(CC)C(C)CN1c2ccccc2Sc2ccccc21` (stereo not drawn), with -1.66% (inactive).

The next experiment deals with T1, Hexokinase-4 (Homo sapiens) + Glucokinase regulatory protein (Homo sapiens). The experiment in a line: qHTS assay for inhibitors of recombinant human GCK-GKRP interaction: HTRF assay (AID 743207).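 Further: 0% = DMSO with GCK present and -100% = DMSO wells lacking GCK.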 The following applies: recombinant GCK-GKRP HTRF binding, 60 min, with sorbitol-6-phosphate; series mostly up to 57.5 µM; activity change, negative = inhibition: at the top concentration. In outline:
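GST-GCK and FLAG-GKRP (5 nM each) were combined with 2 uM S6P in pH 7.1 Hepes/MgCl2/KCl/DTT buffer, then compound and anti-FLAG XL665/anti-GST K antibodies were added. After 60 min at room temperature, HTRF 665/615 nm emission was read.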
For `CNCCC(Oc1ccc(C(F)(F)F)cc1)c1ccccc1` (stereo not drawn), the “activity change, negative = inhibition” value is -2.83% (inactive). Still for that read-out and setting: as for `CN(C)CC[C@@H](c1ccc(Cl)cc1)c1ccccn1`, the figure is 2.17% (inactive); as for `O=C1N=C(O)CN1/N=C/c1ccc(-c2ccc([N+](=O)[O-])cc2)o1`, 24.4% (inactive). In the case of `COCCOC(=O)C1=C(C)NC(C)=C(C(=O)OC/C=C/c2ccccc2)C1c1cccc([N+](=O)[O-])c1` (stereo not drawn), the “activity change, negative = inhibition” value was 0.843% (inactive). Regarding `Nc1ncnc2c1ncn2[C@@H]1O[C@H](CO)[C@@H](O)[C@H]1O`, the “activity change, negative = inhibition” value was 1.3% (inactive).

On to `CCN(CC)CCOC(=O)C1(C2CCCCC2)CCCCC1`, for which the “activity change, negative = inhibition” value was -3.47% (inactive). The same measure, in the same setting: then `NC1CCN(c2cccc(Cl)n2)CC1`, with 1.77% (inactive); and `C#CCN(C)Cc1ccccc1`, with 6.95% (inactive); and `CSc1ccc2c(c1)N(CCC1CCCCN1C)c1ccccc1S2` (stereo not drawn), with -1.38% (inactive).

For `CCN(CC)C(C)CN1c2ccccc2Sc2ccccc21` (stereo not drawn), the “activity change, negative = inhibition” value is -3.45% (inactive).

System in a further experiment: not listed separately
Briefly: qHTS Assay for Identifying Gametocytocidal Compounds (AID 743244). Further: potency means the concentration at half of the fitted maximal effect.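 On max response: on the % scale 0 is the no-effect control and ±100 the full control effect; actives lower the fluorescent signal which means gametocytes are killed.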 The settings on record: P. falciparum 3D7 stage III-V gametocytes, alamarBlue, 72 h; max response: active compounds read low. In short, it runs like this: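 Stage III–V gametocytes of P. falciparum 3D7 were seeded at 20,000 cells/well onto pre-dispensed compounds. After 72 h, 37 °C, 5% CO2, alamarBlue was added for another 24 h.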
With `CC[C@@]1(c2ccccc2)NC(=O)N(C)C1=O`, the max response is 7.9% (inactive). As for `OCC(CO)N[C@H]1C[C@](O)(CO)[C@@H](O)[C@H](O)[C@H]1O`, the max response was 7.19% (inactive).

For the compound `C[C@@H]1CN(c2c(F)c(F)c3c(=O)c(C(=O)O)cn(C4CC4)c3c2F)C[C@H](C)N1`, the max response was 12.6% (inactive). For `O=c1[nH]c(=O)c2[nH]c(=O)[nH]c2[nH]1`, the max response was 19.7% (inactive) and 9.73% (inactive). The same measure, in the same setting: as for `CC1CC(OC(=O)C(O)c2ccccc2)CC(C)(C)N1C` (stereo not drawn), the figure is 12.1% (inactive) and 4.11% (inactive); as for `COc1cc(C)c(Cc2cnc(N)nc2N)cc1OC`, -2.96% (inactive); as for `CC(C)(C)NCC(O)COc1ccc(NC(=O)NC2CCCCC2)cc1` (stereo not drawn), 11.9% (inactive). For the compound `CN(C)CC[C@@H](c1ccc(Cl)cc1)c1ccccn1`, the Potency is 26.4 µM (active) and the max response was 25.3% (inactive). On to `O=C1N=C(O)CN1/N=C/c1ccc(-c2ccc([N+](=O)[O-])cc2)o1`, for which the max response is 4.07% (inactive) and 20.9% (inactive). Turning to `COc1cc(C(=O)N2CCOCC2)cc(OC)c1OC`, the max response was -5.92% (inactive) and 13.8% (inactive). Take `COCCOC(=O)C1=C(C)NC(C)=C(C(=O)OC/C=C/c2ccccc2)C1c1cccc([N+](=O)[O-])c1` (stereo not drawn): the max response was 2.31% (inactive) and 20.4% (inactive). For the compound `O=C(O)c1ccccc1O`, the max response was 6.2% (inactive) and -5.06% (inactive). Turning to `CC/C=C(\C(=O)N[C@@H]1C(=O)N2C(C(=O)OCOC(=O)C(C)(C)C)=C(COC(N)=O)CS[C@H]12)c1csc(N)n1`, the max response is 11.6% (inactive) and -14.5% (inactive). As to `CC(=O)Nc1ccc(/C=N/NC(N)=S)cc1`, the max response was -6.31% (inactive) and 5.4% (inactive). Still for that read-out and setting: as for `NC(CSCC(=O)O)C(=O)O` (stereo not drawn), the figure is -8.42% (inactive). Regarding `CC1(C)S[C@@H]2[C@H](NC(=O)Cc3ccccc3)C(=O)N2[C@H]1C(=O)O` (tested in a mixture with another compound), the max response was -2.5% (inactive).

For the compound `O=Cc1ccccc1C=O`, the max response is -3.58% (inactive). With `Cn1cc[nH]c1=S`, the max response was -4.61% (inactive). With `NC1CCN(c2cccc(Cl)n2)CC1`, the max response was 1.41% (inactive) and 17.3% (inactive). The same measure, in the same setting: then `C#CCN(C)Cc1ccccc1`, with 14.1% (inactive) and 13.7% (inactive); and `CN1[C@@H]2CC[C@H]1CC(OC(=O)C(O)c1ccccc1)C2` (stereo partly drawn), with -8.53% (inactive) and 3.5% (inactive) and -4.14% (inactive). The same measure, in the same setting: as for `C[C@@H]1CC[C@@]2(OC1)O[C@H]1C[C@H]3[C@@H]4CC[C@H]5C[C@@H](O)CC[C@]5(C)[C@H]4CC(=O)[C@]3(C)[C@H]1[C@@H]2C`, the figure is -9.03% (inactive). Take `CCCCC/C(C=O)=C\c1ccccc1`: the max response is 8.31% (inactive). Regarding `CSc1ccc2c(c1)N(CCC1CCCCN1C)c1ccccc1S2` (stereo not drawn), the Potency was 2.51 µM (active). `CN(C)CCCO[C@@H]1[C@H]2OC(C)(C)O[C@H]2O[C@@H]1C(O)CO` (stereo partly drawn): the max response was -6.36% (inactive). The same measure, in the same setting: as for `NC(=O)NC(=O)Cc1ccccc1`, the figure is 3.39% (inactive); as for `O=C(O)COc1nn(Cc2ccccc2)c2ccccc12`, 49.6% (inactive); as for `Cc1cccc(C)c1NC(=O)CN(CC(=O)O)CC(=O)O`, -6.34% (inactive). Take `N[C@H]1C(O)O[C@H](CO)[C@@H](O)[C@@H]1O` (stereo partly drawn): the max response was -9.09% (inactive).

`CCN(CC)C(C)CN1c2ccccc2Sc2ccccc21` (stereo not drawn): the max response is 2.08% (inactive) and 2.32% (inactive). The same measure, in the same setting: then `Nc1nc2c(ncn2CCC(CO)CO)c(=O)[nH]1`, with -1.67% (inactive); and `CCCCOc1cc(C(=O)OCCN(CC)CC)ccc1N`, with 9.75% (inactive).
